The values that follow come from PubChem BioAssay (NCI).

About 83,000 compounds went through this panel and 20% of them were active in at least one assay; those are over-represented in the sample as a whole.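 Testing used 96-well plates and a 48-hour single-concentration exposure. Example: -40 means 40% of the starting cells died.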 Active and inactive are the calls of the source. The calls were made as follows: active = growth percent below 10; inactive = the rest.

The experiment has as its system MDA-MB-468 breast. Briefly: NCI-60 one-dose screen, 48 h (100 = growth as untreated, 0 = no growth, -100 = all killed). The note with it: 10 µM unless noted.
Take `c1cc(CNCCNCc2ccncc2)ccn1`: the growth is 104% (inactive).
Then `COc1cccc(-n2cc(-c3nc(Nc4cc(C)[nH]n4)c4ccccc4n3)nn2)c1`, with 48.1% (inactive); and `O=C(CCN1C(=O)/C(=C/c2ccccc2F)SC1=S)N1CCOCC1`, with 24.7% (inactive).
With `Cc1cc(=O)[nH]n1-c1cc(Cl)ccc1N`, the growth was 110% (inactive).
`CCOC(=O)C1=C(C)NC(SCc2nnc(-c3ccc(Cl)cc3)o2)=NC1c1ccc(Cl)cc1Cl` (configuration not stated): the growth is 88.4% (inactive).
With `Cc1oc(-c2ccc(Cl)cc2)nc1/C=C/C(=O)c1ccccc1`, the growth is 95% (inactive).
As to `Nc1cc2c(cc1Cl)C(=O)c1ccccc1C2=O`, the growth was 70.2% (inactive).
As for `O=C1c2cccc3cccc(c23)C(=O)N1Nc1nc(N2CCOCC2)nc(N2CCN(c3ccccc3)CC2)n1`, the growth is -15.8% (active).
As to `COc1ccc(-c2nn(-c3ccccc3)cc2/C=C2\SC(=O)NC2=O)cc1`, the growth was 107% (inactive).
With `C=CC(C)(O)CCC1C(=C)CCC2C(C)(C)CCCC12C` (configuration not stated) the figure was 109% (inactive); with `Clc1ccc2c(NCCCCNc3nc(N4CCCCC4)nc4ccccc34)ccnc2c1`, 7.06% (active).
For `c1ccc(-c2ccc3c(c2)C2(CCNCC2)CN3)cc1`, the growth was 106% (inactive).
As to `CC(C)c1ccc(NCc2cn(-c3ccc(C(=O)O)cc3)nc2-c2cc(C(F)(F)F)cc(C(F)(F)F)c2)cc1`, the growth was 102% (inactive).
In the case of `C=C(C=O)[C@@H]1CC[C@]2(C)[C@H](C(=O)C=C3[C@H]4C[C@](C)(C(=O)OC)CC[C@]4(C)CC[C@]32C)[C@@]1(C)CCC#N`, the growth is 80.2% (inactive).
In the case of `CCOC(=O)c1c(C)nc2c(c1N)/C(=C/c1ccccn1)C(=O)N2Cc1ccccc1`, the growth was -49.5% (active).
With `Cn1c2ccccc2c2nnc(N/N=C/c3ccccn3)nc21` the figure was -25.1% (active); with `C=C(C)[C@@H]1CC[C@]2(C)[C@H](CC=C3[C@@H]4[C@@H](C)[C@H](C)CC[C@]4(C(N)=O)CC[C@]32C)[C@@]1(C)CCC#N`, 0.182% [100 µM] (active).
Then `COC1=CC(c2ccc[nH]2)=N/C1=C\c1[nH]c(C)c(C(=O)OC(C)C)c1C`, with -74.1% (active).
With `c1cncc(CNc2ccccc2-c2nnc(Nc3ccc4c(c3)OCCO4)o2)c1`, the growth was -0.422% (active).
Regarding `COc1cc2c(cc1OC)N(CCO)C1=C(C(=O)OC1)C2c1ccc(Cl)c(Cl)c1` (configuration not stated), the growth was 112% (inactive).
Then `NC(=O)[C@@H]1Cc2ccccc2CN1C(=O)c1ccc2c(c1)Cc1ccccc1-2`, with 71.4% (inactive); and `CCCCCCNC(=O)c1cc(NCc2cc(O)ccc2O)ccc1O`, with 65.6% (inactive).
In the case of `Clc1ccc2nc(CI)c(CI)nc2c1`, the growth was 55.6% (inactive).
On to `Fc1ccc(C2CC(c3cccc(Nc4ccncc4)c3)=NN2c2cc(Cl)cc(Cl)c2)cc1` (configuration not stated), for which the growth is 37.6% (inactive).
As to `CCN(CC)CCCOC(=O)Nc1ccccc1Cl`, the growth is 107% (inactive).
Turning to `CC(C)(CNC1CCCCC1)OC(=O)c1ccccc1`, the growth was 94.3% (inactive).
Then `O=C(Nc1cc([N+](=O)[O-])c2[nH]c(=O)c3ccccc3c2c1)C(F)(F)F`, with -15.2% (active); and `Cn1cc(-c2ccc3cc(-c4ccc(CC(=O)Nc5cc(C(C)(C)C)nn5C)cc4)cnc3c2)cn1`, with -6.24% (active).
Then `COC1C(O)CC(OC2CC(OC3CC(O[C@@H]4C(=O)c5c(cc6cc(OC7CC(OC8CC(O)C(O)C(C)O8)C(O)C(C)O7)c(C)c(O)c6c5O)CC4[C@H](OC)[C@@H](O)C(C)=O)OC(C)C3O)OC(C)C2O)OC1C` (some centres not stated), with -40.1% (active); and `CCCCc1oc2ccccc2c1C(=O)c1ccc(O)cc1`, with 78.4% (inactive).
Consider `CCCCNC(=O)NS(=O)(=O)c1ccc(N2N=C(c3ccc(C)cc3C)CC2c2ccc(OC)cc2)cc1` (configuration not stated), for which the growth is 65.1% (inactive).
In the case of `O=c1[nH]nc(-c2ccc(Cl)cc2)cc1Cc1cccc([N+](=O)[O-])c1`, the growth is 102% (inactive).
In the case of `O=C(Nc1ccc(NCCN2CCOCC2)nc1)c1ccc([N+](=O)[O-])cc1`, the growth was 104% (inactive).
Take `COc1ccc(-c2nc(SCCC(C)C)nc(N/N=C(/C)c3ccc(N)cc3)c2C#N)cc1`: the growth was 103% (inactive).
On to `CCN1CCN(CCOc2ccc(CNc3ccc4nc(CCC5CCCCC5)[nH]c4c3)cc2)CC1`, for which the growth is 35% (inactive).
Turning to `CCN(CC)c1ccc(C(=O)c2ccc(N(CC)CC)cc2)cc1`, the growth is -36% (active).
As for `COc1ccc(-c2cc(-c3cccnc3)nc(S(=O)(=O)CC(=O)Nc3ccc(C)cc3)c2C#N)cc1OC`, the growth was 96% (inactive).
